Screens deposited in PubChem by National Center for Advancing Translational Sciences (NCATS).
HT1080-NT tox: kills 2HG-producing HT-1080-NT fibrosarcoma cells. HT-1080-NT fibrosarcoma viability, CellTiter-Glo ATP luminescence, 48 h. Potency, µM (doses to about 46.1 µM), without a hit: at the highest dose activity, negative = less viability, most hits filed as cytotoxic. 360,000 compounds, 1.6% hits. AID 686970;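 further: NT is the 2HG producing partner of a matched IDH1 knockdown line; potency means the concentration at half of the fitted maximal effect; 0% = DMSO-treated cells and -100% = media-only wells without cells; nearly all actives have a fitted effect of over 55% in size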
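Viability by CellTiter-Glo luminescence after 48 h compound exposure at 37C of HT-1080-NT cells (750/well, RPMI, 5% FBS). % activity scaled between DMSO wells and medium-only wells, then curve-fitted and categorized by curve class.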
IL-1B inflam inh: inflammasome signaling inhibition, IL-1 beta readout; THP-1 LPS/ATP IL-1B secretion, AlphaLISA, 16 h; stronger effect = lower value; 360,000 compounds, 4.7% hits; activity change, % at 57.5 µM; in the data active means activity change below about -50%; inconclusive means mostly about -30% to -49%
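Secreted IL-1B measured by AlphaLISA bead assay after 16 h compound exposure of THP-1 cells; compounds (final up to 57.5 uM) added 1 h before LPS (250 ng/mL) and ATP (1.25 mM) stimulation; lower signal means less secretion.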
DT40 TDP1 no CPT: qHTS for Inhibitors of human tyrosyl-DNA phosphodiesterase 1 (TDP1): qHTS in cells in absence of CPT. DT40 Tdp1-/- hTDP1 cells, no CPT, ATP luminescence, 48 h. Potency, µM (highest dose often 46.2 µM), for the others: top-dose activity change, negative = growth inhibition, most hits filed as inhibitors. 420,000 compounds, 15% hits; further: potency means the concentration at half of the fitted maximal effect; nearly all actives have a fitted effect of over 55% in size
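Chicken DT40 Tdp1-/- cells stably complemented with human TDP1 were seeded at 400 cells/well with DMSO in place of 20 nM camptothecin. After compound pinning, cells grew at least 48 hr at 37 °C; viability read by CellTiter-Glo luminescence.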
TDP1 cell CPT: growth inhibition of DT40 Tdp1-/-;hTDP1 cells with camptothecin (screen for TDP1 inhibitors) | chicken DT40 Tdp1-/-;hTDP1 cells + 20 nM CPT, ATP luminescence, 48 h | Potency, µM (series often up to 46.2 µM), for inactives: at the highest dose activity change, negative = growth inhibition, most hits filed as inhibitors | 420,000 compounds, 12% hits | AID 686979; further: potency means the concentration at half of the fitted maximal effect; nearly all actives have a fitted effect of over 55% in size
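Chicken DT40 Tdp1-/- cells stably complemented with human TDP1 were seeded at 400 cells/well in medium containing 20 nM camptothecin, exposed to pin-transferred compounds, and grown at 37 °C for at least 48 hr. Viability was read as ATP luminescence.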
HT1080 IDH1KD tx: toxicity to HT-1080 IDH1 knockdown cells (counter line). 360,000 compounds, 2% hits. AID 686971. HT-1080 IDH1 knockdown viability, ATP luminescence, 48 h. Potency, µM (doses to about 46.1 µM), inactives show at the highest dose activity, negative = toxicity, most hits filed as cytotoxic;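 further: potency means the concentration at half of the fitted maximal effect; 0% = DMSO wells and -100% = cell-free medium wells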
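After a 2 h attachment period, IDH1KD HT-1080 cells took pin-transferred compound for 48 h at 37 °C; ATP-based luminescence after 10 min room-temperature reagent incubation reported viability.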
uPA generation: inhibitors of cell surface uPA generation | cell surface uPA generation assay, qHTS | Potency, µM (highest dose often 38.3 µM), for the others: top-dose activity change, negative = inhibition, most hits filed as inhibitors | 330,000 compounds, 0.31% hits | AID 540303; active means well fitted inhibition curve with a large enough effect; inconclusive means small, poorly fitted or top-dose-only effect; inactive means no such curve, though single readings can be large or run the other way; tested in mouse RAW 264.7 cells; further: potency means the concentration at half of the fitted maximal effect; nearly all actives have a fitted effect of over 55% in size
* marks the source's active call; other numbers are inactive results; ? = inconclusive; . = no result given; [ ] = dose if it differs, or a comment. Hits are enriched below; roughly 19% of the tested compounds scored in any of these assays. Unless noted, the call rests on the fitted dose curve; in most records, active means well fitted curve in the direction sought with a large enough effect; inconclusive means small, poorly fitted or top-dose-only effect, or another doubt; inactive means no such curve, though single readings can be large; an effect the other way counts as inactive or inconclusive. Unless noted, on the % scale 0 is the no-effect control and ±100 the full control effect.

SMILES	HT1080-NT tox	IL-1B inflam inh	DT40 TDP1 no CPT	TDP1 cell CPT	HT1080 IDH1KD tx	uPA generation
COc1ccc(OC)c(NC(=O)CCC(=O)Nc2nnc(C(C)C)s2)c1	16%	16	-7%	-5%	22%	2%
O=C(NNC(=O)C1CCC1)c1ccc(F)cc1	3%	18	0%	10%	7%	.
COc1nnc(-c2ccc(C)c(S(=O)(=O)NCC3CCCO3)c2)c2ccccc12 (configuration not stated)	-14%	-5	?	?	-11%	-4%
COc1ccc(NC(=O)CN(C)C(=O)c2cn(-c3ccccc3)nc2-c2cccs2)cc1	0%	-16	16µM*	?	-2%	0%
CCCCOCCCNC(=O)C[C@@H]1C[C@@]2(C(=O)OCC)CCCC=C2N(Cc2ccco2)C1=O	16%	-3	?	-15%	?	.
O=C(Nc1ccc(C(=O)N2CCOCC2)cc1)c1cnn2c(C(F)F)cc(-c3ccccc3)nc12	-1%	-17	5.8µM*	?	-2%	-7%
CC(=O)N(Cc1ccc(F)cc1)C1=C(NCCc2ccccc2)C(=O)c2ccccc2C1=O	5.8µM*	-79*	1.8µM*	1.8µM*	5.2µM*	-16%
C=CCN(c1ccccc1)S(=O)(=O)c1cccc(C(=O)Nc2nc3ccccc3[nH]2)c1	-20%	-20	13µM*	21µM*	-21%	-8%
CC(=O)/C(=N/Nc1cccc(C)c1)N1CCOCC1	-5%	-2	?	6.5µM*	?	5%
O=C(COC(=O)c1cc(S(=O)(=O)N2CCOCC2)c(Cl)cc1Cl)NCc1ccco1	-12%	-80*	1%	11%	-8%	-7%
CCOc1ccc(C2=Nc3ccccc3C(c3ccc(N4CCOCC4)cc3)=NN2)cc1	-14%	-12	13µM*	23µM*	?	.
Cc1ccc(CNCc2ccc3c(c2)n(C)c(=O)n3C)cc1	.	.	-15%	-15%	.	.
Cc1cc(C)nc(CCNC(=O)CC2C(=O)NCCN2Cc2ccccc2)n1 (configuration not stated)	1%	16	-17%	-12%	15%	-9%
O=C(COc1ccc2c(-c3ccccc3)cc(=O)oc2c1)Nc1ccc(CCO)cc1	-14%	1	7.3µM*	8.2µM*	?	-19%
O=C(Nc1ccccc1-c1ccccc1)c1ccccc1Br	-6%	16	-2%	-18%	?	-15%
CC(C)(C)C(=O)Nc1ccc(NC(=O)c2ccco2)nc1	4%	-14	8%	-21%	1%	-16%
Cc1c(NC=C(C#N)C#N)c(=O)n(-c2ccccc2)n1C	-16%	13	-16%	3%	-10%	.
Cc1nc2ccccc2cc1C(=O)NCc1ccccc1	0%	21	13µM*	?	-6%	-3%
Cn1ncc2cc3c(Nc4ccc(Cl)cc4)cccc3nc21	?	-25	12µM*	21µM*	?	.
CCN(C[C@H]1N[C@@](Cc2ccccc2)(C(=O)OC)[C@H]2C(=O)N(C)C(=O)[C@@H]12)S(=O)(=O)c1ccc(OC)cc1	2%	-18	15µM*	15µM*	2%	-1%
Fc1ccc(NC(=S)Nc2ccc(Cl)cc2)cc1	?	-23	23µM*	?	-11%	-3%
COc1ccccc1N(C)S(=O)(=O)c1ccc(C(=O)OCC(=O)Nc2cc(C)on2)cc1	4%	12	2%	1%	9%	8%
Cc1ccc(NC(=O)CSc2nccn(-c3ccc4c(c3)OCCO4)c2=O)cc1	3%	-12	18µM*	23µM*	12%	0%
CC1CCc2nc(NC(=O)c3ccco3)sc2C1 (configuration not stated)	-14%	-25	?	?	-15%	-16%
Cc1ccc(OCC(=O)N2CCN(C(=O)Cc3ccccc3)CC2)cc1	-4%	-5	-14%	-9%	-1%	2%
SMILES	HT1080-NT tox	IL-1B inflam inh	DT40 TDP1 no CPT	TDP1 cell CPT	HT1080 IDH1KD tx	uPA generation
Fc1cccc2sc(Nc3nc4ccccc4s3)nc12	-12%	0	12µM*	?	-10%	2%
O=C(COc1ccc2c(c1)OCO2)Nc1ccccc1C(F)(F)F	9%	8	9%	23%	18%	-1%
Cc1ccc(-c2nnc3sc(C4COc5ccccc5O4)nn23)cc1 (configuration not stated)	-4%	-19	23µM*	?	3%	.
Cc1ccc(C)c(NC(=O)CCN2C(=O)c3ccccc3Sc3ncccc32)c1	.	.	18µM*	?	.	.
COc1c(C)cc(Br)cc1C(=O)Nc1ccccc1N1CCN(C(=O)c2ccccc2)CC1	15%	13	15µM*	?	29%	.
CN(C)c1ccc(C(=C2C=CC(=[N+](C)C)C=C2)c2ccc(N(C)C)cc2)cc1	.	.	0.52µM*	0.23µM*	.	.
CCN1CCOC(=O)C1CC(=O)Nc1cc(Cl)ccc1OC (configuration not stated)	.	.	2.6µM*	4.6µM*	.	.
COC1OCC(O)C(NC(=O)N(C)N=O)C1O (configuration not stated)	1%	-14	3%	-11%	3%	.
CCCN1CCC(=O)N([C@H](COc2ccccc2)Cc2ccccc2)CC1	-1%	-5	?	26µM*	-9%	-2%
Nc1nn(-c2ccccc2)c(N)c1N=Nc1ccc2c(c1)OCO2	18µM*	-97*	4.1µM*	3.7µM*	6.5µM*	-3%
Cc1ccccc1NC(=O)OCc1cccnc1Oc1ccc(Cl)cc1	-18%	-79*	-27%	-4%	?	1%
O=C(c1cc([N+](=O)[O-])ccc1N1CCCCC1)N1CCc2ccccc21	?	-4	4.6µM*	15µM*	2.3µM*	-20%
COc1ccc(-n2c(-c3ccccc3)c[n+]3c2CCC3)cc1	?	?	2.3µM*	2.1µM*	-27%	-16%
